Screens deposited in PubChem by National Center for Advancing Translational Sciences (NCATS).
A selection: hits, their analogues and other compounds. The true share with any hit is near 18%.
KAT2A inh: GCN5L2 (KAT2A) acetyltransferase inhibition; GCN5L2 HAT assay, ThioGlo1 CoA-SH fluorescence; AID 504327; Q92830; 0.21% of 390,000 active; Potency, µM (top dose mostly 58.9 µM), usual class: inhibitors
Target sequence (Q92830 whole entry, looked up): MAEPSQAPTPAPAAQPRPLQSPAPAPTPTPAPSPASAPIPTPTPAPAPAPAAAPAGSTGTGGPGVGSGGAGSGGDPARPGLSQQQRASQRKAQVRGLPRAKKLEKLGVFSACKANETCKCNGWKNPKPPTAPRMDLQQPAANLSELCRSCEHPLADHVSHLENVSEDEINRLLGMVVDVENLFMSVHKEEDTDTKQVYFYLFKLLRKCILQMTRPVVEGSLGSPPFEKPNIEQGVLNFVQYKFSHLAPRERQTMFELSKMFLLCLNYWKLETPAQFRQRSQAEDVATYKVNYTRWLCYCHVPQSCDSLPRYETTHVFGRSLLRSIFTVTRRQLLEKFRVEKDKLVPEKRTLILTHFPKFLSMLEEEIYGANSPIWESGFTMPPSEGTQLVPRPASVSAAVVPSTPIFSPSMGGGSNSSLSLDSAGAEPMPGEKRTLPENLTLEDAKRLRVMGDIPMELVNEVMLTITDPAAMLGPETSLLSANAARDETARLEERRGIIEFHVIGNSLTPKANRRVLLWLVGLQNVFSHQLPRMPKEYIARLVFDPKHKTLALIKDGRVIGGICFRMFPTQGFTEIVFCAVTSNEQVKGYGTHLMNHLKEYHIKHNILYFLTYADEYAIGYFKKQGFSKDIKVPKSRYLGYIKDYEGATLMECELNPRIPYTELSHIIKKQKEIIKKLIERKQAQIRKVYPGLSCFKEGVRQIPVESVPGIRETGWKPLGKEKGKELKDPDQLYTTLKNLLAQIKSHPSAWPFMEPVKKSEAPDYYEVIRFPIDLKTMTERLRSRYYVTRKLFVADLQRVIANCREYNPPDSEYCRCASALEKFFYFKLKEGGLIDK
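qHTS, 1536-well. 20nM enzyme, pH 7.5 HEPES/EDTA/Tween-20 buffer; 15 min compound preinc., RT. Start: 75uM H3(1-25), 70uM AcCoA, 50uM ThioGlo1. Read Ex340/Em540 at t=0 (autofluorescence flag) and t=20 min.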
DT40 TDP1 no CPT: qHTS for Inhibitors of human tyrosyl-DNA phosphodiesterase 1 (TDP1): qHTS in cells in absence of CPT; DT40 Tdp1-/- hTDP1 cells, no CPT, ATP luminescence, 48 h; Potency, µM (highest dose often 46.2 µM), hits mostly inhibitors; 15% of 420,000 active; note: nearly all actives have a fitted effect of over 55% in size
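Growth kinetics read by CellTiter-Glo luminescence after ≥48 hr at 37 °C. Cells: DT40 Tdp1-/- stably carrying human TDP1, 400 per well, compound exposure in the absence of CPT (DMSO vehicle).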
TDP1 inh: TDP1 (human) enzyme inhibition; recombinant TDP1, AlphaScreen DNA substrate cleavage; Potency, µM (series often up to 130 µM), actives largely listed as inhibitors; 0.28% of 350,000 active; AID 485290; note: nearly all actives have a fitted effect of over 40% in size
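AlphaScreen read-out: signal falls as enzyme removes the 3' tyrosine-FITC from a 5'-biotinylated DNA oligo (15 nM, 5 min, RT). Enzyme was E. coli-made recombinant Tdp1 at 1 nM, exposed to compound for 15 min beforehand; beads 10 ug/ml, 10 min.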
TDP1 cell CPT: DT40-hTDP1 cell growth loss with CPT | chicken DT40 Tdp1-/-;hTDP1 cells + 20 nM CPT, ATP luminescence, 48 h | Potency, µM (series often up to 46.2 µM), actives largely listed as inhibitors | 12% of 420,000 active | AID 686979; note: nearly all actives have a fitted effect of over 55% in size
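Chicken DT40 Tdp1-/- cells complemented with human TDP1, 400 cells/well, exposed to compounds plus 20 nM camptothecin for at least 48 h at 37 C; viability read as ATP content by CellTiter-Glo luminescence.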
VDR inhibitor: vitamin D3 receptor (human) inhibition. VDR-SRC2-3 peptide fluorescence polarization, 2 h. Potency, µM, most hits filed as inhibitors. P11473. 0.93% of 400,000 active
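FP read-out; VDR + SRC2-3 coactivator peptide; 23 nl compound by pintool; 2 h RT incubation; reagents held at 4 deg C, protected from light.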
PLK1 PBD inh: blocks phosphopeptide binding to human PLK1 polo-box domain. 2.8% of 360,000 active. Potency, µM, usual class: inhibitors. Plk1 PBD binding of FITC phosphopeptide, fluorescence polarization. AID 720504. P53350; note: series mostly up to about 57 µM; nearly all actives have a fitted effect of over 65% in size
Hits are given with their value; [ ] = remark or other dose. Calls come from the whole dose curve; as a rule, active = well fitted curve in the direction sought with a large enough effect; inconclusive = small, poorly fitted or top-dose-only effect, or another doubt; inactive = no such curve, though single readings can be large; an effect the other way counts as inactive or inconclusive.

Results for CCn1c(SCc2nc3scc(-c4ccccc4)c3c(=O)[nH]2)nnc1-c1cccs1 ?
KAT2A inh: inactive; DT40 TDP1 no CPT: 20.6µM; TDP1 inh: inactive; TDP1 cell CPT: 20.6µM; VDR inhibitor: inactive; PLK1 PBD inh: inactive

Results for CCOC(=O)[C@]12CCCC=C1N(Cc1ccccc1)C(=O)[C@H](CC(=O)NCC1CCCCC1)C2 ?
DT40 TDP1 no CPT: inconclusive; TDP1 cell CPT: inconclusive; PLK1 PBD inh: inactive

What do the screens show for `CN(Cc1ccccc1)S(=O)(=O)c1nnc(NC(=O)c2cccc(Cl)c2)s1`?
KAT2A inh: inactive; DT40 TDP1 no CPT: 13µM; TDP1 inh: inactive; TDP1 cell CPT: 15µM; VDR inhibitor: inactive

What do the screens show for `CCOc1ccc(C2=CC(c3cccc(Br)c3)n3c(nc4ccccc43)N2)cc1Cl` (configuration not stated)?
KAT2A inh: inactive; DT40 TDP1 no CPT: 13µM; TDP1 inh: inactive; TDP1 cell CPT: inconclusive; VDR inhibitor: inactive

What do the screens show for `COc1ccc(OC)c(-c2cc(Cl)c3c(c2)CC(CNC(=O)C(C)N2CCOCC2)O3)c1` (configuration not stated)?
DT40 TDP1 no CPT: inconclusive; TDP1 cell CPT: inactive[9.04 µM]

How did CC(C)(C)S(=O)N1Cc2cc(C(=O)NCC(F)(F)F)nc(-c3cccc(-c4cccc(F)c4)c3)c2[C@H]1CCO (some centres not stated) do in these assays?
DT40 TDP1 no CPT: 20.6µM; TDP1 cell CPT: inconclusive; PLK1 PBD inh: inactive

What do the screens show for `CCC(=O)Nc1ccc2nc(SCc3ccccc3)sc2c1`?
KAT2A inh: inactive; DT40 TDP1 no CPT: 13µM; TDP1 inh: inactive; TDP1 cell CPT: inconclusive; VDR inhibitor: inactive

What do the screens show for `CC(C)C[C@H]1CN([C@@H](CC(C)C)CN2CCCC2CN2C(=S)NC[C@@H]2Cc2ccc(O)cc2)C(=S)N1CC1CCCCC1` (some centres not stated)?
DT40 TDP1 no CPT: inconclusive; TDP1 cell CPT: inconclusive; VDR inhibitor: inactive; PLK1 PBD inh: inactive

How did O=C(NCC(c1ccc2c(c1)OCO2)N1CCOCC1)c1ccccc1 (configuration not stated) do in these assays?
KAT2A inh: inactive; DT40 TDP1 no CPT: inconclusive; TDP1 inh: inactive; TDP1 cell CPT: inactive; VDR inhibitor: inactive

What do the screens show for `N#Cc1cccc(NC(=O)N2CC[C@@]3(CCCN(C(=O)c4ccncc4)C3)C2)c1`?
KAT2A inh: inactive; DT40 TDP1 no CPT: inactive; TDP1 cell CPT: inactive; VDR inhibitor: inactive

How did COc1ccc(NC(=O)C(=O)NCC2CCCN2S(=O)(=O)c2cc(C)ccc2C)cc1 (configuration not stated) do in these assays?
KAT2A inh: inactive; DT40 TDP1 no CPT: 2.6µM; TDP1 inh: inactive; TDP1 cell CPT: 4.1µM; VDR inhibitor: inactive; PLK1 PBD inh: inactive

How did CCOc1nc(Nc2cc(Cl)ccc2OC)nc(OCC)n1 do in these assays?
KAT2A inh: inactive; DT40 TDP1 no CPT: inconclusive; TDP1 inh: inactive; TDP1 cell CPT: 20.6µM; VDR inhibitor: inactive; PLK1 PBD inh: inactive

Results for COc1ccc(NC(=O)c2cccc(Oc3ccc([N+](=O)[O-])cc3Cl)c2)cc1 ?
KAT2A inh: inactive; DT40 TDP1 no CPT: 4.6µM; TDP1 inh: inactive; TDP1 cell CPT: 5.8µM; VDR inhibitor: inactive; PLK1 PBD inh: inactive

Results for COc1ccc2c(=O)cc(CO)oc2c1 ?
KAT2A inh: inactive; DT40 TDP1 no CPT: inactive; TDP1 inh: inactive; TDP1 cell CPT: inconclusive; VDR inhibitor: inactive; PLK1 PBD inh: inactive

Results for Cc1ccc2oc(C(=O)N(C)CCC(O)c3ccccc3)c(C)c2c1 (configuration not stated) ?
KAT2A inh: inactive; DT40 TDP1 no CPT: inconclusive; TDP1 cell CPT: inconclusive; VDR inhibitor: inactive; PLK1 PBD inh: inactive

Results for CC1(C)Cc2ccccc2C(/C(=N\Nc2cccc(Cl)c2)C(N)=O)=N1 ?
KAT2A inh: inactive; DT40 TDP1 no CPT: inconclusive; TDP1 inh: inactive; TDP1 cell CPT: inconclusive; VDR inhibitor: inactive; PLK1 PBD inh: inactive

How did CCC(=O)N1CCc2cc(S(=O)(=O)N3CCN(c4ccccn4)CC3)ccc21 do in these assays?
KAT2A inh: inactive; DT40 TDP1 no CPT: 12µM; TDP1 inh: inactive; TDP1 cell CPT: inconclusive; VDR inhibitor: inactive; PLK1 PBD inh: inactive

How did N#Cc1nc(-c2ccc(OCc3ccccc3)cc2)oc1NCCCn1ccnc1 do in these assays?
KAT2A inh: inactive; DT40 TDP1 no CPT: 20.6µM; TDP1 inh: inactive; TDP1 cell CPT: inconclusive; VDR inhibitor: inactive; PLK1 PBD inh: inactive

What do the screens show for `O=C(NCCC1=CCCCC1)c1cc(S(=O)(=O)N2CCOCC2)c(Cl)cc1Cl`?
KAT2A inh: inactive; DT40 TDP1 no CPT: inconclusive; TDP1 inh: inactive; TDP1 cell CPT: inconclusive; VDR inhibitor: inactive; PLK1 PBD inh: inactive

Results for CCOc1ccc(S(=O)(=O)NC2=NCCCCC2)cc1 ?
KAT2A inh: inactive; DT40 TDP1 no CPT: inconclusive; TDP1 inh: inactive; TDP1 cell CPT: inactive; VDR inhibitor: inactive; PLK1 PBD inh: inactive

What do the screens show for `Cc1cccc(C(=O)NCC(c2ccc3c(c2)OCO3)N2CCOCC2)c1` (configuration not stated)?
KAT2A inh: inactive; DT40 TDP1 no CPT: 23µM; TDP1 inh: inactive; TDP1 cell CPT: inconclusive; VDR inhibitor: inactive

What do the screens show for `O=C(/C=C/c1ccc2c(c1)OCO2)c1cccs1`?
KAT2A inh: inactive; DT40 TDP1 no CPT: 6µM; TDP1 inh: inactive; TDP1 cell CPT: 3.3µM; VDR inhibitor: 20µM

How did COc1cc(-c2nnc(SCC(=O)N3CCOCC3)o2)cc(OC)c1OC do in these assays?
KAT2A inh: inactive; DT40 TDP1 no CPT: inactive; TDP1 cell CPT: inactive; VDR inhibitor: inconclusive; PLK1 PBD inh: inconclusive

What do the screens show for `Cc1ccc(S(=O)(=O)c2nc(-c3ccccc3)oc2N2CCN(c3ccccc3)CC2)cc1`?
KAT2A inh: inactive; DT40 TDP1 no CPT: 20.6µM; TDP1 inh: inactive; TDP1 cell CPT: 16.4µM; VDR inhibitor: inactive

Results for Cc1nc(C(=O)N/N=C/c2[nH]ncc2Br)cs1 ?
KAT2A inh: inactive; DT40 TDP1 no CPT: inconclusive; TDP1 inh: inactive; TDP1 cell CPT: inconclusive; VDR inhibitor: inactive; PLK1 PBD inh: inactive

Results for O=C(NCc1ccc(F)cc1)c1ccc2c(c1)N(Cc1ccc(F)cc1Cl)C(=O)CS2 ?
KAT2A inh: inactive; DT40 TDP1 no CPT: inactive; TDP1 inh: inactive; TDP1 cell CPT: inactive; VDR inhibitor: inactive

How did Cc1ccc(S(=O)(=O)OCCC2=CC(=O)CCN2Cc2ccccc2)cc1 do in these assays?
KAT2A inh: inactive; DT40 TDP1 no CPT: inconclusive; TDP1 inh: inactive; TDP1 cell CPT: 16µM; VDR inhibitor: inactive; PLK1 PBD inh: inactive

Results for O=C(CN1C(=O)c2ccc([N+](=O)[O-])cc2C1=O)NCc1ccc(C(=O)O)cc1 ?
KAT2A inh: inactive; DT40 TDP1 no CPT: inactive; TDP1 cell CPT: inactive; VDR inhibitor: inactive; PLK1 PBD inh: inconclusive

Results for COc1cccc(CNC(=O)c2cc3n(n2)CCCN(Cc2ccc(C)cc2)C3=O)c1OC ?
KAT2A inh: inactive; DT40 TDP1 no CPT: 16µM; TDP1 inh: inactive; TDP1 cell CPT: 23µM; VDR inhibitor: inactive

What do the screens show for `CCOc1ccc(-c2nc(C#N)c(NCCCOC)o2)cc1`?
KAT2A inh: inactive; DT40 TDP1 no CPT: 6.51µM; TDP1 inh: inactive; TDP1 cell CPT: 8.2µM; VDR inhibitor: inactive
